Among the test systems are HCI01; HCI03; HCI09; HCI11; HCI13; HCI16; UCD52; WHIM2; WHIM30.
Test in all cases: cell viability (% of vehicle); higher = less cytotoxic
Holding throughout (conditions): 10 µM; 72 h

± gives the standard deviation of the averaged measurements.
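Note: PDX cells carrying CMV promoter-driven luciferase, viability read as total photon flux per second by IVIS imaging following D-luciferin, vehicle control 0.1% DMSO.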

As for `COc1ccc(C2(C#N)CCC(C(=O)O)CC2)cc1OC1CCCC1` (stereo not given) [Cilomilast], the cell viability with HCI01 was 120 ± 9.7; in the experiment on HCI03 (cells of an ER-positive luminal breast cancer xenograft), 114; in the experiment on HCI09 (cells of a triple-negative luminal androgen receptor type breast cancer xenograft), 89 ± 22; in the experiment on HCI11 (cells of an ER-positive luminal breast cancer xenograft) it was 88.4; in the experiment on HCI13 (cells of an ER-positive luminal breast cancer xenograft), 104 ± 9.8; in the experiment on HCI16 (cells of a triple-negative basal-like breast cancer xenograft), 146. Besides, the figures for the cell viability in the experiment on UCD52 (cells of a triple-negative basal-like breast cancer xenograft), with WHIM2 and in the experiment with WHIM30 were 103 ± 12, 117 ± 8.9 and 113.9 ± 0.63, respectively.

As to `COc1c(N2CCNC(C)C2)c(F)cc2c(=O)c(C(=O)O)cn(C3CC3)c12` (stereo not given) [Gatifloxacin], the cell viability came to 99.3 ± 31 in the experiment with HCI01; 81.1 with HCI03; 75 ± 10 in the experiment with HCI09; 124 with HCI11; 82.6 ± 7.6 with HCI13; 92.2 with HCI16. The cell viability came to 140 ± 6.7 in the experiment on UCD52, 59.6 ± 23 with WHIM2 and 124 ± 24 with WHIM30.

Turning to `CC[N+](CC)(CC)CCOc1cccc(OCC[N+](CC)(CC)CC)c1OCC[N+](CC)(CC)CC.[I-].[I-].[I-]` [Gallamine Triethiodide], the cell viability in the experiment on HCI01 (cells of a triple-negative basal-like breast cancer xenograft) was 107 ± 9.8; in the experiment with HCI03, 118; with HCI09, 94.6 ± 20; with HCI11, 88.1; with HCI13, 107 ± 8.3; in the experiment on HCI16, 92.6. Besides, the cell viability with UCD52 was found to be 98 ± 6.3; with WHIM2, 118 ± 6.2; in the experiment on WHIM30 (cells of a triple-negative basal-like breast cancer xenograft), 79.5 ± 6.1.

In the case of `CC(CN1CC(=O)NC(=O)C1)N1CC(=O)NC(=O)C1` (stereo not given) [Dexrazoxane], the cell viability with HCI01 was determined as 83 ± 6.2; in the experiment with HCI03 it was 148; with HCI09, 102 ± 20; in the experiment with HCI11, 92.4; in the experiment on HCI13 it was 110 ± 13; in the experiment on HCI16, 103. Moreover, the results for the cell viability with UCD52, with WHIM2 and in the experiment on WHIM30 were 100.8 ± 0.77, 75.7 ± 5.5 and 131.05 ± 0.028, respectively.

Consider `O=S(=O)([O-])CCSSCCS(=O)(=O)[O-].[Na+].[Na+]` [Dimesna], for which the cell viability amounted to 111 ± 23 in the experiment on HCI01; 150 with HCI03; 97 ± 6.5 with HCI09; 103 with HCI11; 122 ± 15 with HCI13; 124 with HCI16. The cell viability was 111 ± 8.6 in the experiment on UCD52, 128 ± 9.9 with WHIM2 and 125 ± 12 in the experiment on WHIM30.

Turning to `CC(=O)Oc1cc(C(F)(F)F)ccc1C(=O)O` [Triflusal], the cell viability in the experiment with HCI01 is 108 ± 22; in the experiment on HCI03, 129; in the experiment with HCI09, 97 ± 13; with HCI11 it was 101; with HCI13, 107 ± 1.9; in the experiment with HCI16, 98.4. In addition, the results for the cell viability with UCD52, in the experiment on WHIM2 (cells of a triple-negative basal-like breast cancer xenograft) and with WHIM30 were 76 ± 3.1, 107 ± 17 and 85.4 ± 4.2, respectively.

With `CCCC(C(=O)OCCN(CC)CC)(c1ccccc1)c1ccccc1.Cl` [SKF 525A (hydrochloride)], the cell viability in the experiment with HCI01 turned out to be 103 ± 33; in the experiment with HCI03, 123; with HCI09 it was 93.8 ± 1.2; in the experiment on HCI11, 66.3; in the experiment on HCI13, 103 ± 28; in the experiment on HCI16, 130. Besides, the results for the cell viability with UCD52, with WHIM2 and with WHIM30 were 61.5 ± 5.9, 99.1 ± 11 and 119.8 ± 0.2, respectively.

As for `CN1CCN2c3ncccc3Cc3ccccc3C2C1` (stereo not given) [Mirtazapine], the cell viability in the experiment on HCI01 worked out at 66.7 ± 36; in the experiment on HCI03, 149; in the experiment on HCI09, 91.4 ± 1.8; in the experiment on HCI11, 103; with HCI13, 118 ± 26; in the experiment on HCI16, 114. Moreover, the results for the cell viability in the experiment with UCD52, in the experiment on WHIM2 and in the experiment with WHIM30 were 86.1 ± 2.4, 87.6 ± 30 and 138 ± 17, respectively.

As to `Cc1cnc(NC(=O)C2=C(O)c3ccccc3S(=O)(=O)N2C)s1` [Meloxicam (Mobic)], the cell viability with HCI01 is 104 ± 10; in the experiment with HCI03, 125; in the experiment with HCI09 it was 96.1 ± 18; with HCI11 it was 102; with HCI13 it was 124 ± 5; in the experiment on HCI16 it was 88.8. The cell viability in the experiment on UCD52 came out at 80.5 ± 6.5; in the experiment on WHIM2, 94 ± 12; with WHIM30, 81.3 ± 13.

Regarding `Cc1ncc([N+](=O)[O-])n1CC(O)CCl` (stereo not given) [Ornidazole], the cell viability is 94.9 ± 14 with HCI01; 115 with HCI03; 96 ± 7.9 in the experiment with HCI09; 83.2 with HCI11; 111 ± 18 with HCI13; 105 in the experiment with HCI16. The results for the cell viability in the experiment on UCD52, in the experiment on WHIM2 and with WHIM30 were 85.1 ± 4.3, 88.1 ± 8.4 and 108 ± 10, respectively.

For the origin of these results see the supplement of paper PMC6992640.
